Results on 15 compounds are retold here after ChEMBL document CHEMBL3433997, “St. Jude Leishmania screening dataset” (2016).

Molecules are shown by their SMILES.

The assay deals with Solute carrier family 2, facilitated glucose transporter member 1 (Homo sapiens) (UniProt P11166). The assay is described as follows: ST_JUDE_LEISH: Cytotoxicity at 2uM final concentration against transgenic Leishmania Mexicana promastigotes LmGLUT1 that are glucose transport deficient and complemented with the human glucose transporter GLUT1. Activity is measured by DNA content using SYBR green in vitro. The format is functional.
Sequence of Solute carrier family 2, facilitated glucose transporter member 1 (Homo sapiens) (P11166 whole entry): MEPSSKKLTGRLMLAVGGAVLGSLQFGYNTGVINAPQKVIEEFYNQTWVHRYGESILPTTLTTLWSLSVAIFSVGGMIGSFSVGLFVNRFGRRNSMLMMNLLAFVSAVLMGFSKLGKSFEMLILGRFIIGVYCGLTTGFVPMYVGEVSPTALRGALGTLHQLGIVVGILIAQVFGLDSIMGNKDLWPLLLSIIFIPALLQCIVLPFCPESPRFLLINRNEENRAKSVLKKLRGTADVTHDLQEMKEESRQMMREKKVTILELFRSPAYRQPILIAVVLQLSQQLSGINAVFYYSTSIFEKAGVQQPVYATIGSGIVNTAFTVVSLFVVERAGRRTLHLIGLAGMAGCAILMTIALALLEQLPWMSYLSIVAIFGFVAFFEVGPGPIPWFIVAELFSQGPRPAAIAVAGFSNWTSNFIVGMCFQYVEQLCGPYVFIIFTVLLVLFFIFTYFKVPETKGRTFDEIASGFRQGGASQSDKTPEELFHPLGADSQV
Regarding `CC(=O)Nc1nnc(SCc2c(C)cc(C(C)(C)C)cc2C)s1`, the inhibition was found to be 0.82%.

Regarding `O=C(Nc1ccc(Cn2ncc(N3CCCNCC3)c(Cl)c2=O)cc1)Nc1cccc(Oc2ccccc2)c1`, the inhibition worked out at 2.36%. Then `O=C([C@H]1CCCCN1c1ccc([N+](=O)[O-])c2ccccc12)N1CCN(c2ncccn2)CC1`, with 2.02%; and `O=C(NC(Nc1ccc([N+](=O)[O-])cc1)C(Cl)(Cl)Cl)c1ccc(Cl)cc1` (stereo not given), with 0.96%. Under `CN1CCN(CC(=O)Nc2ccc(-c3ccc(-c4nc5cc(C(F)(F)F)ccc5[nH]4)s3)cc2)CC1` stands -0.05%; under `CCc1cc(CNC2CCN(CCc3c(F)cnc4ccc(OC)nc34)CC2)cc2c1OCCO2`, 23.9%. For `CCN(CC)S(=O)(=O)c1ccc(Cl)c(C(=O)Nc2ccc3nc(C)sc3c2)c1`, the inhibition is -2.24%. Under `COc1cc(OC)cc(C(=O)Nc2cccc(-c3cn4ccc(C)cc4n3)c2)c1` stands 6.3%. With `c1cc(CNCCc2ccncc2)cc(-c2ccc(-c3nc4ccccc4[nH]3)s2)c1`, the inhibition is 0.32%. Then `C[C@H](Cc1ccc(CCc2ccc(C[C@@H](C)NC[C@H](O)c3cccc(Cl)c3)cc2)cc1)NC[C@H](O)c1cccc(Cl)c1`, with 59.1%.

As to `Nc1nc(N)c2cc(Cc3ccc([N+](=O)[O-])cc3)cnc2n1`, the inhibition was -2.65%. With `CCCc1ccc(NC(=O)c2ccc(CN3CCCN(CC4CCCCC4)CC3)cc2)cc1`, the inhibition worked out at 2.9%. Under `CN(CC(=O)Nc1ccc(F)c(F)c1F)c1ncnc2sc(-c3ccccc3)cc12` stands 3.92%; under `COc1cc2ccccc2cc1CNCCCCCCNCc1cc2ccccc2cc1OC`, 5.18%.

As for `CN1CCN(Cc2c(O)ccc3c(=O)c(Oc4ccc(C(C)(C)C)cc4)c(C(F)(F)F)oc23)CC1`, the inhibition turned out to be 70.7%.
